Assay results from PubChem BioAssay (NCI).
This is part of a sample that, as a whole, favours compounds with a hit. Of some 83,000 tested, about 20% had one in any assay.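 Testing used 96-well plates and a 48-hour single-concentration exposure. Example: -40 means 40% of the starting cells died.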 Values without a mark were called inactive. Calls of active or inactive are those of the source.

Tested on: HCT-15 colon
Assay: NCI-60 one-dose screen, 48 h (100 = growth as untreated, 0 = no growth, -100 = all killed)
Conditions: 10 µM unless noted
Procedure: Growth inhibition of the HCT-15 human tumor cell line is measured as a screen for anti-cancer activity. Cells are grown in 96 well plates and exposed to the test compound for 48 hours. Compounds are tested at a single concentration, which is 10^-5 M for most compounds. The reported endpoint is percent growth (GI% or GIPRCNT), where numbers from 0 - 100% represent growth inhibition, and numbers from -100% - 0 represent cell death. For example, a value of 40 represents 60% growth inhibition. A value of 0 means no net growth occurred over the course of the experiment. A value of -40 indicates 40% of cells at the beginning of the experiment died by the end of the experiment. A value of -100 means all cells are dead at the end of the experiment.
NCI-60 Human Tumor Cell Lines Screen was performed using the standard one-dose NCI protocol, which is described in more detail at https://dtp.cancer.gov/discovery_development/nci-60/default.htm.
Compounds with GIPRCNT values below 10 were considered active. Activity score was based on GIPRCNT using the following formula: […]
Score is 0 for GIPRCNT values of 100 or above, 50 for GIPRCNT values of 0, and 100 for GIPRCNT values of -100.

Q: For `COc1cccc(COc2ccc(NC(=O)Nc3ccc(Cl)c(C(F)(F)F)c3)cc2)c1`, which growth is on record?
A: 11.8%

Q: For `Cn1cc(-c2nc(N)nnc2-c2c[nH]c3ccc(F)cc23)c2cccnc21`, which growth is on record?
A: 51.8%

Q: With `CCS(=O)(=O)N1CCCC(C(=O)Nc2nc3ccc(NC(=O)c4ccc(F)c(OC)c4F)cc3s2)C1` (stereo not given) as the compound, how does the growth read?
A: 51%

Q: `COc1cccc(-c2nc(Nc3ccc(S(N)(=O)=O)cc3)c3ccccc3n2)c1` was tested. Which growth did it give?
A: 5.48% (active)

Q: For `NS(=O)(=O)c1ccc(NNC(=O)CCC(=O)c2ccccc2)cc1`, which growth is on record?
A: 104%

Q: `CN(C)CCCNC(=O)c1cc(NC(=O)c2cc(NC(=O)c3ccc(/C=C/c4ccccc4)cc3)cn2C)cn1C` was tested. Which growth did it give?
A: 44.3%

Q: How did the growth turn out when `CCCSc1nc(Nc2ccc(S(N)(=O)=O)cc2)c(C#N)c(-c2ccc(Cl)cc2)n1` was run?
A: 21.7%

Q: With `CCCCCCCS(=O)(=O)N1CCCC(C(=O)Nc2nc3ccc(NC(=O)c4ccc(F)c(OC)c4F)cc3s2)C1` (stereo not given) as the compound, how does the growth read?
A: 59.6%

Q: `Nc1cc2ccccc2c(=O)n1NC(=O)c1ccc(I)cc1` was tested. Which growth did it give?
A: 102%

Q: `N/C(=N\c1nc2ccccc2s1)NC(=O)Nc1c(Cl)cccc1Cl` was tested. Which growth did it give?
A: 26.1%

Q: `COc1ccc(C(=O)/C=C/c2cccc(Cl)c2Cl)cc1S(N)(=O)=O` was tested. Which growth did it give?
A: -69.4% (active)

Q: `Cc1ccc([C@H]2C(C(=O)c3ccc(Cl)cc3)C3(N[C@@H]2c2ccccc2)C(=O)Nc2ccccc23)cc1` (stereo not given in full) was tested. Which growth did it give?
A: 35.6%

Q: `CC1=C(C(=O)OC(C)C)C(c2cccc(O)c2)NC(=S)N1` (stereo not given) was tested. Which growth did it give?
A: 106%

Q: Which growth does the source give for `COc1cc(C2CC(c3cc(OC)c(OC)c(OC)c3)=NN2C(C)=O)ccc1OCc1ccccc1` (stereo not given) here?
A: 34.6%

Q: For `CCOC(=O)C1=C(N)N(c2ccccc2)C2=C(C(=O)CC(C)(C)C2)C1c1ccccc1Cl` (stereo not given), which growth is on record?
A: 49.1%

Q: How did the growth turn out when `C=C1CCC2C3(C)COC(c4ccccc4)OC3CCC2(C)C1CC(NCc1ccccc1)C1=CCOC1=O` (stereo not given) was run?
A: 87.1%

Q: Which growth does the source give for `O=c1c2ccccc2nc(-c2ccccc2)n1/N=C/c1ccc2ccccc2c1` here?
A: 13.1%

Q: How did the growth turn out when `Cc1ccc(S(=O)(=O)c2nc(S(=O)(=O)c3ccc(C)cc3)c(N3CCN(C)CC3)s2)cc1` was run?
A: 24.6%

Q: Which growth does the source give for `COc1cc(C2CC(c3cc(OC)c(OC)c(OC)c3)=NN2c2ccccc2)ccc1OCc1ccc(C)cc1` (stereo not given) here?
A: 86.2%

Q: With `CN(C)CCOc1ccc(C(=O)C2[C@H](c3ccc(Cl)cc3)[C@@H](c3ccccc3)NC23C(=O)Nc2ccc(Br)cc23)cc1` (stereo not given in full) as the compound, how does the growth read?
A: -81.5% (active)

Q: `O=c1[nH]n(C(=S)N/N=C/c2ccccc2Cl)c(=O)c2ccccc12` was tested. Which growth did it give?
A: -41.3% (active)

Q: For `C#CCOc1ccc(/C=N/Nc2nc(-c3cc4cc(Br)ccc4oc3=O)cs2)cc1OC`, which growth is on record?
A: 85.4%

Q: How did the growth turn out when `CCCCSc1nc(NCCc2c[nH]c3ccccc23)c(C#N)c(-c2ccc(OC)cc2)n1` was run?
A: 24.9%

Q: How did the growth turn out when `COc1ccc(NC(=O)Cn2c3c(sc2=O)[C@H]2[C@@H](O)[C@@H](O)[C@H](O)[C@@H]2CS3)cc1` was run?
A: 104%

Q: With `N#Cc1c(-c2cccnc2)cc(-c2ccc3ccccc3c2)[nH]c1=O` as the compound, how does the growth read?
A: 80.7%

Q: For `O=C(O)c1ccc(-c2ccc(/C=N/NC(=O)c3[nH]c4ccc(Br)cc4c3-c3ccccc3)o2)cc1`, which growth is on record?
A: 7.24% (active)

Q: With `O=C(COc1ccc(NC(=O)Nc2ccc(Cl)cc2)cc1)N/N=C/c1ccccc1` as the compound, how does the growth read?
A: -80.3% (active)

Q: For `CC(=O)Nc1cccc(Nc2nc(NCc3ccccc3)c3ccccc3n2)c1`, which growth is on record?
A: -87.1% (active)

Q: For `CCOc1ccc(-c2c(C#N)c(-c3ccc(Cl)cc3)nc3n[nH]c(-c4ccc(Cl)cc4)c23)cc1OC`, which growth is on record?
A: 19.6%

Q: With `O=C(COc1ccc(NC(=O)Nc2ccccc2)cc1)N=Nc1c(O)[nH]c2ccc([N+](=O)[O-])cc12` as the compound, how does the growth read?
A: 103%

Q: `COc1cc2c3c(n(CCCN4CCC[C@@H]4CO)c(=O)c2cc1OC)-c1cc2c(cc1C3=O)OCO2` was tested. Which growth did it give?
A: -90.9% (active)

Q: `COc1cc2nc(SCc3ccccc3)n(-c3ccc(Cl)cc3)c(=O)c2cc1OC` was tested. Which growth did it give?
A: 33.6%

Q: For `N/C(=N\c1nc2ccccc2s1)NC(=O)Nc1ccc(Cl)cc1Cl`, which growth is on record?
A: -25.7% (active)

Q: For `CCCCCCCCc1ccc(S(=O)(=O)Nc2ccc(CC)cc2C(=O)O)cc1`, which growth is on record?
A: 85.7%

Q: How did the growth turn out when `COc1ccccc1C(=O)NN1C(=O)/C(=C/C2=Cc3ccccc3OC2)SC1=S` was run?
A: 114%

Q: Which growth does the source give for `CC1(C)CC[C@]2(C(=O)Nc3ccccc3)CC[C@]3(C)C(=CCC4[C@@]5(C)C[C@@H](O)[C@H](O)[C@@](C)(CO)C5CC[C@]43C)C2C1` (stereo not given in full) here?
A: 42.5%

Q: With `CN1CCc2c(sc3ncnc(N/N=C/c4ccc(Cl)cc4Cl)c23)C1` as the compound, how does the growth read?
A: 10.2%

Q: `COc1ccc(/C=C/c2nc3ccccc3c(=O)n2CC(=O)Nc2ccc(OC)cc2)cc1` was tested. Which growth did it give?
A: 88.4%

Q: Which growth does the source give for `COc1ccc(C(=O)/C=C/c2cc3c(cc2Br)OCO3)cc1S(N)(=O)=O` here?
A: -40.4% (active)

Q: With `COc1ccc(Cc2nn(CC(=O)N/N=C/c3ccc(F)cc3)c(=O)c3c(C)noc23)cc1` as the compound, how does the growth read?
A: 67.2%
